Test results reported in PMC8384837, “Expanding the binding specificity for RNA recognition by a PUF domain”.

Columns and labels:
Assay in all cases: yeast three-hybrid, YBZ-1, SC-Leu-His + 0.5 mM 3-AT, 4 days
Conditions in all cases: tags: N-Gal4 AD-HA kept; label: inside an RPR1-promoter hybrid RNA with tandem MS2 sites; ssRNA
[1] = biological target: PUM1 PUF domain R5-DFL (Homo sapiens, UniProt Q14671 828-1176, C1007D;R1008F;Q1011L)
Outline: (§1)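 Pumilio-1 PUF domain libraries, randomized at the three base-contacting residues of each repeat, were co-expressed with matching RNA elements from a centromeric plasmid in strain YBZ-1, which carries a LexA–MS2 coat fusion and a HIS3 reporter. Transformants grew for four days on SC-Leu (input) or on SC-Leu-His + 0.5 mM 3-AT (selection), and the repeat regions were PCR-amplified and Illumina-sequenced. The interaction score is the log change in variant frequency from input to selection. That logarithm is base 2, with a pseudocount of 1 where a variant was absent.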

[2] = biological target: PUM1 PUF domain R4-CLQ (Homo sapiens, UniProt Q14671 828-1176, N971C;H972L)
Outline: as §1

[3] = biological target: T1, PUM1 PUF domain R6-HFL (Homo sapiens, UniProt Q14671 828-1176, N1043H;Y1044F;Q1047L)
T1 sequence: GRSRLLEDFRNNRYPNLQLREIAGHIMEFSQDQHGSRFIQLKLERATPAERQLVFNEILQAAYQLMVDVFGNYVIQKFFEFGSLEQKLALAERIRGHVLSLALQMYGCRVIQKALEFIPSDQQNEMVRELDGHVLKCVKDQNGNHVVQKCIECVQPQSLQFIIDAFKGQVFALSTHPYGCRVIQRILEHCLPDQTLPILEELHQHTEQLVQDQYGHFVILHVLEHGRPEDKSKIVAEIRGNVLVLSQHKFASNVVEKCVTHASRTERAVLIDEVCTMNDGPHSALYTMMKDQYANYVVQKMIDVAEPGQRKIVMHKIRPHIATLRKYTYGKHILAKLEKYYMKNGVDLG
Outline: as §1

[4] = biological target: PUM1 PUF domain R5-HNR (Homo sapiens, UniProt Q14671 828-1176, C1007H;R1008N;Q1011R)
Outline: as §1

[5] = biological target: PUM1 PUF domain R7-GQR (Homo sapiens, UniProt Q14671 828-1176, S1079G;N1080Q;E1083R)
Outline: as §1

[6] = biological target: PUM1 PUF domain R7-EFR (Homo sapiens, UniProt Q14671 828-1176, S1079E;N1080F;E1083R)
Outline: as §1

[7] = biological target: PUM1 PUF domain R1-SPE (Homo sapiens, UniProt Q14671 828-1176, R864P;Q867E)
Outline: as §1

[8] = biological target: PUM1 PUF domain R1-RCV (Homo sapiens, UniProt Q14671 828-1176, S863R;R864C;Q867V)
Outline: as §1

[9] = biological target: PUM1 PUF domain R1-KLE (Homo sapiens, UniProt Q14671 828-1176, S863K;R864L;Q867E)
Outline: as §1

[10] = biological target: PUM1 PUF domain R3-FCV (Homo sapiens, UniProt Q14671 828-1176, C935F;R936C;Q939V)
Outline: as §1

[11] = biological target: PUM1 PUF domain R3-FRM (Homo sapiens, UniProt Q14671 828-1176, C935F;Q939M)
Outline: as §1

[12] = biological target: PUM1 PUF domain R4-FAA (Homo sapiens, UniProt Q14671 828-1176, N971F;H972A;Q975A)
Outline: as §1

[13] = biological target: PUM1 PUF domain R4-PHC (Homo sapiens, UniProt Q14671 828-1176, N971P;Q975C)
Outline: as §1

[14] = biological target: PUM1 PUF domain R4-QHK (Homo sapiens, UniProt Q14671 828-1176, N971Q;Q975K)
Outline: as §1

[15] = biological target: PUM1 PUF domain R5-SGG (Homo sapiens, UniProt Q14671 828-1176, C1007S;R1008G;Q1011G)
Outline: as §1

[16] = biological target: PUM1 PUF domain R5-RQL (Homo sapiens, UniProt Q14671 828-1176, C1007R;R1008Q;Q1011L)
Outline: as §1

[17] = biological target: PUM1 PUF domain R3-RQW (Homo sapiens, UniProt Q14671 828-1176, C935R;R936Q;Q939W)
Outline: as §1

For “GGCUAGAACUAGUGGAUCCCCCGGCGCCCGGCGGCUCGAGCCCGGGUAAGUGUAAAUAGUCUGCAUGCCGCCGGGCGCCAUGCCUGCAGGUCGACUCUAGAAAACAUG”, the binding signal [1] was 3.51 log2 enrichment (interaction score), the binding signal [2] was 3.83 log2 enrichment (interaction score) and the binding signal [3] was 2.57 log2 enrichment (interaction score).
“GGCUAGAACUAGUGGAUCCCCCGGCGCCCGGCGGCUCGAGCCCGGGUAAGUGUUAAUAGUCUGCAUGCCGCCGGGCGCCAUGCCUGCAGGUCGACUCUAGAAAACAUG” was tested, and the binding signal [4] was 4.6 log2 enrichment (interaction score).
For “GGCUAGAACUAGUGGAUCCCCCGGCGCCCGGCGGCUCGAGCCCGGGUAAGUUUAAAUAGUCUGCAUGCCGCCGGGCGCCAUGCCUGCAGGUCGACUCUAGAAAACAUG”, the binding signal [5] was 2.78 log2 enrichment (interaction score) and the binding signal [6] was 2.09 log2 enrichment (interaction score).
With “GGCUAGAACUAGUGGAUCCCCCGGCGCCCGGCGGCUCGAGCCCGGGUAAGUGUAAAUUGUCUGCAUGCCGCCGGGCGCCAUGCCUGCAGGUCGACUCUAGAAAACAUG” the binding signal [7] was 2.78 log2 enrichment (interaction score), the binding signal [8] was 1.82 log2 enrichment (interaction score) and the binding signal [9] was 4.05 log2 enrichment (interaction score).
In the case of “GGCUAGAACUAGUGGAUCCCCCGGCGCCCGGCGGCUCGAGCCCGGGUAAGUGUAAGUAGUCUGCAUGCCGCCGGGCGCCAUGCCUGCAGGUCGACUCUAGAAAACAUG”, the binding signal [10] is reported as 4.56 log2 enrichment (interaction score) and the binding signal [11] is reported as 5.33 log2 enrichment (interaction score).
In the case of “GGCUAGAACUAGUGGAUCCCCCGGCGCCCGGCGGCUCGAGCCCGGGUAAGUGUAUAUAGUCUGCAUGCCGCCGGGCGCCAUGCCUGCAGGUCGACUCUAGAAAACAUG”, the binding signal [12] is reported as 2.2 log2 enrichment (interaction score) and the binding signal [13] is reported as 4.13 log2 enrichment (interaction score).
“GGCUAGAACUAGUGGAUCCCCCGGCGCCCGGCGGCUCGAGCCCGGGUAAGUCUAAAUAGUCUGCAUGCCGCCGGGCGCCAUGCCUGCAGGUCGACUCUAGAAAACAUG” was tested, and the binding signal [6] was 2.21 log2 enrichment (interaction score).
For “GGCUAGAACUAGUGGAUCCCCCGGCGCCCGGCGGCUCGAGCCCGGGUAAGUGUACAUAGUCUGCAUGCCGCCGGGCGCCAUGCCUGCAGGUCGACUCUAGAAAACAUG”, the binding signal [14] was 3.41 log2 enrichment (interaction score) and the binding signal [13] was 3.16 log2 enrichment (interaction score).
“GGCUAGAACUAGUGGAUCCCCCGGCGCCCGGCGGCUCGAGCCCGGGUAAGUGUGAAUAGUCUGCAUGCCGCCGGGCGCCAUGCCUGCAGGUCGACUCUAGAAAACAUG” was tested, and the binding signal [15] was 3.53 log2 enrichment (interaction score).
In the case of “GGCUAGAACUAGUGGAUCCCCCGGCGCCCGGCGGCUCGAGCCCGGGUAAGUGUCAAUAGUCUGCAUGCCGCCGGGCGCCAUGCCUGCAGGUCGACUCUAGAAAACAUG”, the binding signal [16] is reported as 2.74 log2 enrichment (interaction score).
With “GGCUAGAACUAGUGGAUCCCCCGGCGCCCGGCGGCUCGAGCCCGGGUAAGUGUAAUUAGUCUGCAUGCCGCCGGGCGCCAUGCCUGCAGGUCGACUCUAGAAAACAUG” the binding signal [11] was 0.74 log2 enrichment (interaction score) and the binding signal [17] was 2.52 log2 enrichment (interaction score).
“GGCUAGAACUAGUGGAUCCCCCGGCGCCCGGCGGCUCGAGCCCGGGUAAGUGUAAAUCGUCUGCAUGCCGCCGGGCGCCAUGCCUGCAGGUCGACUCUAGAAAACAUG” was tested, and the binding signal [8] was 3.67 log2 enrichment (interaction score) and the binding signal [9] was 3.36 log2 enrichment (interaction score).
